Sampled rows, rich in hits. Any-hit rate of the full collection: about 7.9%.
KB-3-1 cytotox: KB-3-1 parental cell cytotoxicity. KB-3-1 viability, CellTiter-Glo ATP luminescence, 72 h. Potency, µM (series often up to 46.1 µM), most hits filed as cytotoxic. 400,000 compounds, 1.4% hits; note: % is set by controls: 0 for no effect and ±100 for the full control effect; nearly all actives have a fitted effect of over 60% in size
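Viability of parental KB-3-1 cells, measured by CellTiter-Glo luminescence, followed a 72 h incubation at 37 °C with pinned compounds in phenol-red-free DMEM containing 10% FBS.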
HT1080 IDH1KD tx: HT-1080 IDH1 knockdown cell toxicity (counter line). HT-1080 IDH1 knockdown viability, ATP luminescence, 48 h. Potency, µM (series often up to 46.1 µM), without a hit: at the top dose activity, negative = toxicity, usual class: cytotoxic. 360,000 compounds, 2% hits;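 note: 0% = DMSO wells and -100% = cell-free medium wells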
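After a 2 h attachment period, IDH1KD HT-1080 cells took pin-transferred compound for 48 h at 37 °C; ATP-based luminescence after 10 min room-temperature reagent incubation reported viability.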
KB-V1 cytotox: kills drug-selected multidrug resistant KB-V1 cells; AID 1347076; KB-V1 MDR cells viability, CellTiter-Glo, 72 h; 400,000 compounds, 3.4% hits; Potency, µM (top dose mostly 46.1 µM), usual class: cytotoxic; note: % is set by controls: 0 for no effect and ±100 for the full control effect; nearly all actives have a fitted effect of over 60% in size
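Readout: CellTiter-Glo luminescence, 10 min after addition. Cells: KB-V1 MDR subline, 72 h at 37 degrees C with compound. Analysis: corrected, normalized data fitted to concentration-effect curves.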
SW480 rereplic: DNA re-replication induction in SW480 cells; Potency, µM (highest dose often 46.1 µM), for inactives: top-dose re-replication activation, most hits filed as activators; 340,000 compounds, 1.8% hits; SW480 DNA re-replication, Hoechst DNA content imaging, 48 h; note: % of control where 0% means no effect; nearly all actives have a fitted effect of over 55% in size
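Image-based read-out: total Hoechst fluorescence of nuclei (405 nm excitation, 500-530 nm emission), with hits raising the fraction of high-intensity nuclei. SW480 colon cells incubated 48 hr with compounds at 37 C.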
HT1080-NT tox: kills 2HG-producing HT-1080-NT fibrosarcoma cells. HT-1080-NT fibrosarcoma viability, CellTiter-Glo ATP luminescence, 48 h. Potency, µM (titrated, usually from 46.1 µM), for the others: at the highest dose activity, negative = less viability, most hits filed as cytotoxic. 360,000 compounds, 1.6% hits;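 note: NT is the 2HG producing partner of a matched IDH1 knockdown line; 0% = DMSO-treated cells and -100% = media-only wells without cells; nearly all actives have a fitted effect of over 55% in size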
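HT-1080-NT; 750 cells/well; 5% FBS RPMI; 48 h compound, 37 degrees C; CellTiter-Glo luminescence; curve fitting and curve-class assignment.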
MCF10A rereplic: DNA re-replication induction in MCF 10a cells | MCF 10A DNA re-replication, Hoechst nuclear intensity, 48 h | Potency, µM (doses to about 46.1 µM), for inactives: at the top dose activity, positive = re-replication, actives largely listed as activators | 350,000 compounds, 2.9% hits; note: % of control where 0% means no effect; nearly all actives have a fitted effect of over 50% in size
The depositor's hits bear a star; [ ] = dose if it differs, or a comment. Calls come from the whole dose curve; as a rule, active = well fitted curve in the direction sought with a large enough effect; inconclusive = small, poorly fitted or top-dose-only effect, or another doubt; inactive = no such curve, though single readings can be large; an effect the other way counts as inactive or inconclusive. Potency is the fitted concentration of half-maximal effect.

Results for Cc1ccc([N+](=O)[O-])cc1NC(=O)CNC1CCCCC1 ?
KB-3-1 cytotox: inactive; HT1080 IDH1KD tx: -2.6%; KB-V1 cytotox: inactive; SW480 rereplic: -6.7%; HT1080-NT tox: 4.3%; MCF10A rereplic: -12.1%

How did O=C1CC(NS(=O)(=O)c2ccc3ccccc3c2)CN1c1ccccc1 (stereo unspecified) do in these assays?
KB-3-1 cytotox: inactive; HT1080 IDH1KD tx: -1.6%; KB-V1 cytotox: inactive; SW480 rereplic: -404.6%; HT1080-NT tox: -18.8%; MCF10A rereplic: -2.3%

What do the screens show for `O=C(Nc1ccccc1C(F)(F)F)c1ncn[nH]1`?
KB-3-1 cytotox: inactive; HT1080 IDH1KD tx: -8.9%; KB-V1 cytotox: inactive; SW480 rereplic: 2.0%; HT1080-NT tox: 21.2%; MCF10A rereplic: 0.3%

Results for CC1CCN(CCCOc2ccc(Cl)cc2Br)CC1 ?
KB-3-1 cytotox: inactive; HT1080 IDH1KD tx: 23.1µM*; KB-V1 cytotox: inactive; SW480 rereplic: -1.0%; HT1080-NT tox: inconclusive; MCF10A rereplic: 0.6%

How did CCOc1ccc(NC(=O)N2CC3CCCN3c3ccccc32)cc1 (stereo unspecified) do in these assays?
KB-3-1 cytotox: inactive; KB-V1 cytotox: inactive

What do the screens show for `CCc1c(C(=O)NCCc2cccc(C)c2)[nH]c(C)c1C(C)=O`?
KB-3-1 cytotox: inconclusive; HT1080 IDH1KD tx: inconclusive; KB-V1 cytotox: 11.6µM*; SW480 rereplic: 18.1%; HT1080-NT tox: -28.4%; MCF10A rereplic: inconclusive

How did CN(C)CCCN(C(=O)c1ccc(Cl)s1)c1nc2cc3c(cc2s1)OCO3 do in these assays?
KB-3-1 cytotox: inactive; HT1080 IDH1KD tx: inconclusive; KB-V1 cytotox: inactive; SW480 rereplic: inconclusive; HT1080-NT tox: 18.4µM*; MCF10A rereplic: inconclusive

Results for Cc1cc(C)c(C)c(OCCOCCN2CCN(C)CC2)c1 ?
KB-3-1 cytotox: inactive; HT1080 IDH1KD tx: 9.9%; KB-V1 cytotox: inactive; SW480 rereplic: -0.4%; HT1080-NT tox: -8.1%; MCF10A rereplic: 20.6µM*

How did O=C(c1ccccc1)N(Cc1cccnc1)C1(C(=O)Nc2ccccc2)CCCCC1 do in these assays?
KB-3-1 cytotox: inconclusive; HT1080 IDH1KD tx: -6.5%; KB-V1 cytotox: 10.3µM*; SW480 rereplic: inconclusive; HT1080-NT tox: 3.3%; MCF10A rereplic: 15.6%

Results for C=CCn1c(=O)[nH]c2cc(C(=O)N3CCN(c4ccc(C(C)=O)cc4)CC3)ccc2c1=O ?
KB-3-1 cytotox: inactive; HT1080 IDH1KD tx: inconclusive; KB-V1 cytotox: inactive; SW480 rereplic: 4.5%; HT1080-NT tox: -29.8%; MCF10A rereplic: 8.9%

How did Cn1c(SCC(=O)NCc2ccccc2)nc2ccccc21 do in these assays?
KB-3-1 cytotox: inactive; HT1080 IDH1KD tx: 1.1%; KB-V1 cytotox: 14.6µM*; SW480 rereplic: -3.8%; HT1080-NT tox: -0.3%; MCF10A rereplic: 14.2%

Results for CCOc1ncccc1C(=O)Nc1ccc2c(c1)OCO2 ?
KB-3-1 cytotox: inconclusive; HT1080 IDH1KD tx: -11.4%; KB-V1 cytotox: inconclusive; SW480 rereplic: -1.5%; HT1080-NT tox: -0.1%; MCF10A rereplic: 18.2%

Results for COc1ccc(OC)c(Nc2nc(NCCCN(C)C)nc(N)c2[N+](=O)[O-])c1 ?
KB-3-1 cytotox: inactive; HT1080 IDH1KD tx: 16.4µM*; KB-V1 cytotox: inactive; SW480 rereplic: inconclusive; HT1080-NT tox: -14.1%; MCF10A rereplic: inconclusive

What do the screens show for `CCN(CC)CCn1c2ccccc2c2nc3ccc([N+](=O)[O-])cc3cc21`?
KB-3-1 cytotox: inactive; HT1080 IDH1KD tx: -29.9%; KB-V1 cytotox: inactive; SW480 rereplic: 20.6µM*; HT1080-NT tox: -28.5%; MCF10A rereplic: inconclusive

Results for CC(C)C[C@H]1CN(CCCC[C@H]2CNC(=O)C(=O)N2Cc2ccccc2)C(=O)C(=O)N1CCC1CCCCC1 ?
KB-3-1 cytotox: inactive; HT1080 IDH1KD tx: inconclusive; KB-V1 cytotox: inactive; HT1080-NT tox: 16.6%

What do the screens show for `CSc1cccc(NC(=O)CN(c2cccc(C)c2)S(C)(=O)=O)c1`?
KB-3-1 cytotox: inactive; HT1080 IDH1KD tx: -1.6%; KB-V1 cytotox: inactive; SW480 rereplic: 2.4%; HT1080-NT tox: -2.6%; MCF10A rereplic: 1.6%

Results for CCn1c(C)c(C2=CCN(S(=O)(=O)c3ccccc3)CC2)c2ccccc21 ?
KB-3-1 cytotox: inconclusive; HT1080 IDH1KD tx: -6.5%; KB-V1 cytotox: 10.3µM*; SW480 rereplic: inconclusive; HT1080-NT tox: -5.8%; MCF10A rereplic: inconclusive

How did CCOc1ccc(C(=O)OCC(=O)c2c(N)n(C)c(=O)n(C)c2=O)cc1OCC do in these assays?
KB-3-1 cytotox: inactive; HT1080 IDH1KD tx: -1.3%; KB-V1 cytotox: inactive; SW480 rereplic: -2.0%; HT1080-NT tox: -1.4%; MCF10A rereplic: 6.0%

Results for Cn1c(-c2ccccc2)cnc1NCc1ccc(F)cc1 ?
KB-3-1 cytotox: inactive; HT1080 IDH1KD tx: 3.1%; KB-V1 cytotox: inactive; SW480 rereplic: -2.5%; HT1080-NT tox: 3.2%; MCF10A rereplic: 1.7%

How did CSc1cccc(NC(=O)N2CCN(C)CC2)c1 do in these assays?
KB-3-1 cytotox: inactive; HT1080 IDH1KD tx: -3.9%; KB-V1 cytotox: inconclusive; SW480 rereplic: -2.9%; HT1080-NT tox: -0.7%; MCF10A rereplic: -1.9%

Results for CCCCCCOc1ccc(/C=C/C(=O)Nc2sc3c(c2C(=O)OC)CCC3)cc1OC ?
KB-3-1 cytotox: inactive; KB-V1 cytotox: inconclusive

Results for Cc1c(C(=O)NCc2ccccc2Cl)sc2ncnc(N(C)C3CCCCC3)c12 ?
KB-3-1 cytotox: 20.6µM*; KB-V1 cytotox: inconclusive

What do the screens show for `COc1ccccc1Nc1nc(-c2ccccc2F)nc2ccccc12`?
KB-3-1 cytotox: inconclusive; KB-V1 cytotox: 8.2µM*

Results for CCOc1ccccc1NS(=O)(=O)c1cc2[nH]c(=O)c(=O)[nH]c2cc1C ?
KB-3-1 cytotox: inactive; KB-V1 cytotox: inactive

How did COc1ccc(-c2nc(-n3c(C)c(C(C)=O)c(C(C)=O)c3C)sc2C)cc1OC do in these assays?
KB-3-1 cytotox: inactive; HT1080 IDH1KD tx: 6.5%; KB-V1 cytotox: 14.6µM*; SW480 rereplic: -7.1%; HT1080-NT tox: 6.8%; MCF10A rereplic: inconclusive

How did C=CCC[C@@H](CCCCC)OC(=O)/C=C/[C@H](O)[C@@H](O)C[C@H](O)CC=C do in these assays?
KB-3-1 cytotox: inactive; HT1080 IDH1KD tx: -27.4%; KB-V1 cytotox: inactive; HT1080-NT tox: inconclusive
